TDP1 cell noCPT: qHTS for Inhibitors of human tyrosyl-DNA phosphodiesterase 1 (TDP1): qHTS in cells in absence of CPT | DT40 Tdp1-/- hTDP1 cells, no CPT, ATP luminescence, 48 h | Potency, µM (titrated, usually from 46.2 µM), without a hit: at the top dose activity change, negative = growth inhibition, hits mostly inhibitors | hit rate 15% among 420,000 | AID 686978, 2013; further: potency means the concentration at half of the fitted maximal effect; nearly all actives have a fitted effect of over 55% in size
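Luminescent ATP content (CellTiter-Glo) served as the growth readout. Knockout chicken DT40 cells expressing human TDP1 were exposed to compounds without camptothecin for a minimum 48 hr at 37 °C.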
HT1080 IDH1KD tx: qHTS for induction of synthetic lethality in tumor cells producing 2HG: qHTS for the HT-1080-IDH1KD cell line; HT-1080 IDH1 knockdown viability, ATP luminescence, 48 h; Potency, µM (top dose mostly 46.1 µM), inactives show top-dose activity, negative = toxicity, most hits filed as cytotoxic; hit rate 2% among 360,000; AID 686971, 2013;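 further: potency means the concentration at half of the fitted maximal effect; 0% = DMSO wells and -100% = cell-free medium wells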
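IDH1KD HT-1080 cells, 750/well, RPMI + 5% FBS; compound pinned after 2 h settling; 48 h, 37 °C; CellTiter-Glo luminescence; % activity normalised to DMSO and no-cell wells; curves fitted, classed by r2 and efficacy.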
TDP1 cell CPT: qHTS for Inhibitors of human tyrosyl-DNA phosphodiesterase 1 (TDP1): qHTS in cells in presence of CPT; hit rate 12% among 420,000; Potency, µM (top dose mostly 46.2 µM), inactives show top-dose activity change, negative = growth inhibition, actives largely listed as inhibitors; chicken DT40 Tdp1-/-;hTDP1 cells + 20 nM CPT, ATP luminescence, 48 h; further: potency means the concentration at half of the fitted maximal effect; nearly all actives have a fitted effect of over 55% in size
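Cell growth measured by CellTiter-Glo luminescence after a minimum 48 h, 37 C compound exposure with 20 nM CPT in Tdp1-knockout DT40 cells stably expressing hTDP1, seeded 400/well; qHTS titration format.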
HT1080-NT tox: qHTS for induction of synthetic lethality in tumor cells producing 2HG: qHTS for the HT-1080-NT fibrosarcoma cell line | HT-1080-NT fibrosarcoma viability, CellTiter-Glo ATP luminescence, 48 h | Potency, µM (doses to about 46.1 µM), for inactives: at the top dose activity, negative = less viability, hits mostly cytotoxic | hit rate 1.6% among 360,000 | AID 686970, 2013;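 further: NT is the 2HG producing partner of a matched IDH1 knockdown line; potency means the concentration at half of the fitted maximal effect; 0% = DMSO-treated cells and -100% = media-only wells without cells; nearly all actives have a fitted effect of over 55% in size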
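Fibrosarcoma NT cells, 750 per well in 5% FBS RPMI, were exposed to compound for 48 hours. Viability: CellTiter-Glo luminescence.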
IL1B secr inh: qHTS for Inhibitors of Inflammasome Signaling: IL-1-beta AlphaLISA Primary Screen. THP-1 LPS/ATP IL-1B secretion, AlphaLISA, 16 h; hits give low values. activity change, % at 57.5 µM. hit rate 4.7% among 360,000. AID 743279, 2014; in the data active means activity change below about -50%; inconclusive means mostly about -30% to -49%
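Secreted IL-1B measured by AlphaLISA bead assay after 16 h compound exposure of THP-1 cells; compounds (final up to 57.5 uM) added 1 h before LPS (250 ng/mL) and ATP (1.25 mM) stimulation; lower signal means less secretion.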
uPA generation: qHTS for Inhibitors of Cell Surface uPA Generation. cell surface uPA generation assay, qHTS. Potency, µM (titrated, usually from 38.3 µM), for inactives: at the top dose activity change, negative = inhibition, usual class: inhibitors. hit rate 0.31% among 330,000; active means well fitted inhibition curve with a large enough effect; inconclusive means small, poorly fitted or top-dose-only effect; inactive means no such curve, though single readings can be large or run the other way; tested in mouse RAW 264.7 cells; further: potency means the concentration at half of the fitted maximal effect; nearly all actives have a fitted effect of over 55% in size
Starred values were filed as active, the others as inactive; ? = inconclusive; . = no result given. Rows were chosen to be rich in hits. Some 19% of all compounds tested hit in one or more screens of this group. Unless noted, the call rests on the fitted dose curve; in most records, active means well fitted curve in the direction sought with a large enough effect; inconclusive means small, poorly fitted or top-dose-only effect, or another doubt; inactive means no such curve, though single readings can be large; an effect the other way counts as inactive or inconclusive. Unless noted, on the % scale 0 is the no-effect control and ±100 the full control effect.

SMILES | TDP1 cell noCPT | HT1080 IDH1KD tx | TDP1 cell CPT | HT1080-NT tox | IL1B secr inh | uPA generation
CC(C)CN(CC(C)C)CC(O)COc1ccccc1Br (stereo not drawn) | 15µM* | ? | ? | ? | -11 | -3%
COc1cc2c(cc1OC)CN(C(=O)COc1ccc(C)c(C)c1)CC2 | ? | -12% | ? | -10% | -2 | -2%
Cc1ccc(C)c(NC(=O)Cn2c(=O)n(Cc3ccc4c(c3)OCO4)c(=O)c3ccccc32)c1 | -19% | . | ? | . | . | .
COc1ccc(NC(=O)NNC(=O)c2ccc3ccccc3c2O)c(OC)c1 | 16% | -25% | -7% | -9% | 39 | 3%
OC1(c2ccc(Cl)cc2)CCN(Cc2cn[nH]c2-c2ccccc2)CC1 | 15µM* | ? | 16µM* | ? | -53* | 3%
c1ccc2c(c1)ncn2CCn1cnc2ccccc21 | -6% | 16% | -14% | 18% | -5 | 1%
CC1Cc2cc(S(=O)(=O)CCC(=O)Nc3ccc(F)cc3Cl)ccc2N1C(=O)C1CC1 (stereo not drawn) | 13µM* | . | 23µM* | . | . | .
Cc1ccn2c(Nc3ccc4c(c3)OCO4)c(-c3ccc(O)cc3)nc2c1 | ? | -2% | 23µM* | -2% | -27 | 1%
COc1ccccc1COc1cccn2c(N(C)C(=O)CCC3CCCC3)c(C)nc12 | 15µM* | ? | 18µM* | ? | -21 | .
Cc1cnc(C)c(-c2cccc3c2OC(CNC(=O)CN2C(=O)c4ccccc4C2=O)C3)n1 (stereo not drawn) | -2% | . | 13% | . | . | .
COC(=O)[C@]12CCCCC=C1N(CCc1ccc(OC)c(OC)c1)C(=O)[C@H](CC(=O)NCCc1ccccc1OC)C2 | 18µM* | -13% | ? | -2% | ? | .
CCc1ccccc1-n1nnc(-c2nc(-c3ccccc3F)no2)c1C | ? | . | -27% | . | . | .
CN(C)S(=O)(=O)c1ccc(NC(=O)c2cc(-c3cccs3)nc3ccccc23)cc1 | 15µM* | 0% | ? | -10% | -18 | -6%
O=C(Cc1ccsc1-c1ccccc1)NO | 21µM* | ? | 26µM* | ? | -28 | -11%
CCOC(=O)c1cc(NC(=O)c2ccc(OC)cc2)c(=O)n2c1oc1ccc(Cl)cc12 | -15% | . | -1% | . | . | .
CC(C)(C)NC(=O)CSc1nnc(-c2ccccc2)c(-c2ccccc2)n1 | ? | -13% | -15% | -28% | -84* | -4%
CC(C)(C)NC(=O)NC(=O)CN1CCN(Cc2ccccc2)CC1 | ? | -7% | ? | 2% | -13 | -10%
O=C(c1ccc2ccccc2c1)C1CCCN(S(=O)(=O)c2cccnc2)C1 (stereo not drawn) | 21µM* | -11% | 23µM* | -10% | ? | .
O=C1C=CC(=O)c2c(O)c(N3CCN(CCO)CC3)c(Cl)c(O)c21 | 0.58µM* | 5.2µM* | 0.58µM* | 5.8µM* | -73* | -11%
Cc1ccc(NC(=O)C(Cc2ccccc2)NS(=O)(=O)c2ccc3c(c2)oc(=O)n3C)cc1F (stereo not drawn) | -17% | . | -10% | . | . | .
O=C(c1cc(COc2c(F)cccc2F)on1)N1CCC(c2ccccc2Cl)C1 (stereo not drawn) | -18% | 0% | -1% | -10% | -18 | -1%
COc1cc2c(cc1OC)CN(C(=O)CN1CCN(S(=O)(=O)c3ccccc3Br)CC1)CC2 | 2.1µM* | 0% | ? | 12% | -4 | 0%
CC(C)(C)c1nnc(N/N=C/c2ccccc2O)n(N)c1=O | 1µM* | ? | 0.65µM* | ? | 73 | -9%
CCC(=O)N1CCc2cc(S(=O)(=O)CCC(=O)NCc3cccs3)ccc21 | ? | -8% | ? | -7% | 10 | -1%
Cc1cccc(N2C(=O)CSC23CCCCC3)c1 | ? | 2% | ? | 2% | 11 | 0%
Cc1nc(NCCc2ccc(S(N)(=O)=O)cc2)c2c(C)c(C)sc2n1 | 15µM* | -25% | 16µM* | -13% | -2 | -15%
